# Source: PubChem (National Center for Advancing Translational Sciences (NCATS))
# HCMV inh: qHTS Assay for inhibitors of the human cytomegalovirus (HCMV); HFF cells, HCMV-luciferase reporter, 72 h; hits give low values; activity change, negative = inhibition, % at 57.5 µM; 410,000 compounds, 4.5% hits; in the data active = activity change below about -60%; inconclusive = no clear call, values can overlap the other calls; inactive = above about -39%; also: % is scaled to controls: 0 for no effect and ±100 for the full control effect
#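 Two compound doses tested in HFFs infected with HCMV-luciferase, MOI 1 PFU/cell, 72 h at 37C. Lysate luminescence read with OneGlo; data normalized against buffer-only and 10uM Salinomycin inhibitor controls.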
# Sm TGR block: qHTS Assay for the Inhibitors of Schistosoma Mansoni Peroxiredoxins; Schistosoma mansoni thioredoxin glutathione reductase (TGR), Q962Y6; purified TGR, DTNB reduction, TNB absorbance 405 nm; Potency, µM (series often up to 114 µM), inactives show top-dose activity change, negative = inhibition, actives largely listed as inhibitors; 360,000 compounds, 3% hits; AID 485364, 2010; also: potency is read from the fitted curve at half-maximal effect; % is scaled to controls: 0 for no effect and ±100 for the full control effect; nearly all actives have a fitted effect of over 60% in size
#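 TGR 20 nM + NADPH 100 uM (dispensed conc.), cpd preinc 15 min RT; start with NADPH (500 uM addition) then DTNB (15 mM addition). Kinetic TNB absorbance, 405 nm filter. Four-parameter Hill fit across titration.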
# HCV inhibitor: qHTS Assay for Inhibitors of Hepatitis C Virus (HCV) | 340,000 compounds, 3.4% hits | AID 651820, 2012 | Potency, µM (highest dose often 41.8 µM), for inactives: at the highest dose activity change, negative = inhibition, usual class: inhibitors | Huh7.5.1 HCVcc-Cre infection, luciferase reporter, 44 h; also: potency is read from the fitted curve at half-maximal effect; % is scaled to controls: 0 for no effect and ±100 for the full control effect
#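 Infectious HCV cell culture screen: compound-treated cells (1,000/well, pre-plated 4 h) are infected with HCVcc-Cre at roughly 0.5 moi and grown 44 h. Infection is quantified by luciferase signal after 15 min substrate incubation at room temperature.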
# Pf growth 48h: Primary qHTS for delayed death inhibitors of the malarial parasite plastid, 48 hour incubation. Potency, µM (highest dose often 28.7 µM), without a hit: at the highest dose activity change, negative = inhibition, most hits filed as inhibitors. AID 504832, 2011. P. falciparum luciferase growth in erythrocytes, 48 h. 310,000 compounds, 5.9% hits; also: potency is read from the fitted curve at half-maximal effect; % is scaled to controls: 0 for no effect and ±100 for the full control effect
#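 Firefly luciferase activity from engineered P. falciparum reports growth; inhibitors lower the luminescent signal. Cultures contained 2% hematocrit erythrocytes at 0.1% final parasitemia.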
# SARS PLP yeast: qHTS of Yeast-based Assay for SARS-CoV PLP; S. cerevisiae expressing SARS-CoV PLpro, growth rescue; Potency, µM (doses to about 32.9 µM), without a hit: at the highest dose activity, positive = growth rescue, actives largely listed as activators; 330,000 compounds, 0.19% hits; AID 485353, 2010; calls by dose curve; also: potency is read from the fitted curve at half-maximal effect; 0% is about no effect; nearly all actives have a fitted effect of over 55% in size
# Pf growth 96h: Primary qHTS for delayed death inhibitors of the malarial parasite plastid, 96 hour incubation | P. falciparum luciferase reporter growth, 96 h | Potency, µM (doses to about 28.7 µM), inactives show at the highest dose activity change, negative = inhibition, hits mostly inhibitors | 320,000 compounds, 6.9% hits | AID 504834, 2011; also: potency is read from the fitted curve at half-maximal effect; % is scaled to controls: 0 for no effect and ±100 for the full control effect
#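 Delayed-death screen, second-generation endpoint: infected erythrocytes, 2% hematocrit, 0.05% parasitemia final; 96 hours at 37 C, 5% CO2; luciferase detection reagent; luminescence decrease equals reduced growth.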
# * hit, by the source's call; u = inconclusive; x = not tested or not shown; [ ] = remark or other dose. A selection: hits, their analogues and other compounds. The true share with any hit is near 15%. Unless noted, calls follow the shape of the dose curve; as a rule, active = well fitted curve in the direction sought with a large enough effect; inconclusive = small, poorly fitted or top-dose-only effect, or another doubt; inactive = no such curve, though single readings can be large; an effect the other way counts as inactive or inconclusive.
SMILES,HCMV inh,Sm TGR block,HCV inhibitor,Pf growth 48h,SARS PLP yeast,Pf growth 96h
Cc1cccc(-n2ccnc2SCC(=O)Nc2cccc3ccccc23)c1,-22.7,13.4%,x,x,x,x
COc1ccc2c(c1)[C@H]1[C@H](CO2)[C@H](c2ccccc2)[C@]2(C)C(=O)Nc3ccc(C)cc3C(=O)N12,-26.4,x,11.2µM*,x,-15.0%,x
Cc1ccc(C2(C)NC(=O)N(CC(=O)c3ccc(Cl)s3)C2=O)cc1 (stereo not given),u,-7.0%,5.1%,-7.4%,-20.1%,-4.7%
CCCCN1C(=O)C(CC(=O)NCCCN(C)C)CC(C(=O)N(C(C)C)C(C)C)=C1C (stereo not given),4.7,x,x,x,x,x
COC(=O)c1nn(-c2cccc(C)c2)c2nnc(Cc3ccc(C)cc3)c(=O)n12,-11.6,-0.6%,19.2%,16.0%,-19.7%,-11.7%
COc1ccc(CN(Cc2cc3cc4c(cc3[nH]c2=O)OCO4)C(=O)NC2CCCCC2)cc1,-30.7,0.7%,u,4.65µM*,-0.6%,17.1%
CS(=O)(=O)c1ccc2nc(NC(=O)Nc3ccc(Cl)cc3)sc2c1,-26.1,3.3%,-2.4%,u,7.6%,1.17µM*
Cc1ccc(NC(=O)[C@H](Cc2c[nH]c3ccccc23)NC(=O)[C@@H]2Cc3ccccc3CN2)c(C)c1,x,4.1%,u,u,10.8%,u
O=C1C2C3C=CC(C2C(=O)N1C1CCCCC1)C1C2C(=O)N(C4CCCCC4)C(=O)C2C31 (stereo not given),59.7,-10.1%,10.9%,18.9%,-3.1%,u
CCOC(=O)Cc1ccc(NC(=O)n2ncc3cc(Cl)ccc32)cc1,x,-5.1%,x,x,x,x
COc1ccc(Nc2c3c(nc4ccc(NC(=O)/C=C/c5cc(OC)c(OC)c(OC)c5)cc24)CCCC3)cc1OC,-102.4*,-0.5%,x,x,x,x
O=C(NNC(=O)C12CC3CC(CC(C3)C1)C2)c1ccccn1,-106.7*,-1.7%,u,4.15µM*,2.7%,4.15µM*
COc1ccc(C)cc1Nc1n[n+](C)c(-c2c3ccccc3cc3ccccc23)s1,-34.8,u,-4.6%,u,-4.9%,u
Cc1ccc(N2C(=O)N(CC(=O)Nc3ccc(C)cc3Cl)C(=O)C2C)cc1 (stereo not given),-0.5,-2.3%,u,13.7%,-10.3%,-2.8%
CCCCC(=O)Nc1cccc(NC(=O)c2cccc(Br)c2)c1,-34.6,12.5%,11.2µM*,8.9%,-0.6%,61.4%[5.75 µM]
O=C(NC12CC3CC(CC(C3)C1)C2)c1cccnc1Cl,5.3,-4.3%,3.6%,4.0%,4.3%,11.7µM*
CCN(CC)c1ccc(NC(=O)c2cnc3ccccn3c2=O)c(C)c1,-72.9*,-24.8%,-18.8%,-29.1%,0.7%,u
COc1cc(C(O)c2nc(-c3csc4ccccc34)cs2)ccc1F (stereo not given),16.3,x,x,x,x,x
COCCCN1CC(=O)N2C(c3cccc(OC)c3OC)c3[nH]c4ccccc4c3C[C@H]2C1=O (stereo not given in full),93.9,-23.3%,-6.8%,9.28µM*,0.2%,11.7µM*
COc1ccc2sc(NC(=O)CC(C)C)nc2c1,-0.8,-0.7%,-14.2%,47.8%,0.9%,u
COc1ccc(C(=O)Oc2cc3c4c(c2)C(C)=CC(C)(C)N4C(=O)C3=O)cc1OC,-13.8,-4.4%,u,4.1%,-20.0%,u
C#CCn1c(S(=O)(=O)Cc2ccccc2Cl)nc(-c2ccccc2)c1-c1ccccc1,-69.9*,1.5%,5.2%,8.28µM*,-0.6%,u
COc1ccccc1-c1nnc(Nc2nc3c(OC)cccc3s2)o1,-75.9*,2.7%,u,u,-26.7%,u
O=C(N/N=C1/CC2CCC1C2)c1cc2ccccc2cc1O (stereo not given),50.7,5.6%,12.2%,u,-5.8%,9.28µM*
COc1ccccc1N(CC(=O)N/N=C/c1ccc(C(=O)O)cc1)S(=O)(=O)c1ccc(C)cc1,0.0,6.8%,4.7%,2.7%,2.4%,9.7%
SMILES,HCMV inh,Sm TGR block,HCV inhibitor,Pf growth 48h,SARS PLP yeast,Pf growth 96h
CC1(C(=O)NS(=O)(=O)c2ccc(Br)cc2)CCN1C(=O)CCC1CCCC1 (stereo not given),-21.8,x,x,x,x,x
Cc1ccc(NC(=O)Cn2c(=O)n(CC3CCCO3)c(=O)c3ccccc32)cc1 (stereo not given),-3.7,-8.7%,x,x,x,x
COC(=O)c1ccc(CC(=O)c2c(C)cc(O)cc2O)o1,u,22.4µM*,21.6%,-1.4%,-0.8%,-10.9%
CCN1CCCC1CNC(=O)c1ccc2c(c1)NC(=O)/C(=C\c1ccc(C)cc1)S2 (stereo not given),-37.4,-11.0%,6.31µM*,u,-9.6%,u
COc1ccc(NS(=O)(=O)c2ccc(N3CCOCC3)c(NC(=O)c3ccccc3Cl)c2)cc1,-12.9,-14.9%,u,10.4µM*,11.8%,0.0%
CC(NC(=O)C1CCN(S(=O)(=O)c2cc([N+](=O)[O-])ccc2Cl)CC1)c1ccccc1 (stereo not given),-32.6,-0.8%,1.0%,-13.6%,-9.0%,-8.1%
COC(=O)C1CC(C(=O)OC)C2C(C(=O)OC)CC(C(=O)OC)C12 (stereo not given),-1.5,x,8.2%,x,x,x
CCC(C)NCCOCCSc1ccc(Cl)cc1 (stereo not given),21.1,-20.6%,u,-10.9%,1.0%,u
Cc1oc(=O)c(NC(=O)c2cccc(Cl)c2)cc1C(=O)c1ccccc1,-84.3*,4.47µM*,u,u,-29.2%,48.8%
Cc1ccc(-c2csc(N(CCO)CCCn3c(C(F)(F)F)nc4ccccc43)n2)cc1,-64.4*,-3.9%,10µM*,u,-3.3%,6.57µM*
COc1ccc(CN(CCCN2CCOCC2)C(=O)Nc2cccc(Cl)c2)cc1OC,-4.8,-3.6%,u,u,-6.9%,11.7µM*
O=C(Oc1ccc(NC(=O)c2cc3c(cc2Br)OCO3)cc1)c1ccccc1,-28.0,1.7%,-15.3%,8.1%,-2.4%,-5.0%
O=C1OC2(CCCCC2)OC(=O)C1=CNc1ccc2c(c1)OCO2,-9.0,-15.3%,7.4%,-16.1%,-2.2%,31.1%
COc1ccc(OC)c(-n2c(-c3cccc(O)c3)n[nH]c2=S)c1,27.3,1.0%,13.4%,0.738µM*,-2.1%,-4.6%
COc1cc(C(=O)O)cc(OC)c1OC,11.7,x,-12.5%,x,x,x
Cc1cc(C(=O)COC(=O)c2ccc[nH]c2=O)c(C)n1C,-20.0,1.4%,4.0%,29.5%,-2.7%,45.6%
